# Laboratory results taken from PubChem BioAssay (NCATS).
# Records with an inconclusive call do not appear. The source made the active and inactive calls. Calls follow the shape of the dose curve; as a rule, active = well fitted cell-killing curve with a large enough effect; inconclusive = small, poorly fitted or top-dose-only effect, or effect the other way; inactive = flat fitted curve, though single readings scatter. Where a SMILES comes first, the peptide text is derived from it. The star is where a group is joined. βNA = c1ccc2cc(N*)ccc2c1; Cbz = O=C(OCc1ccccc1)*
# Tested on: PA-1
# Assay: Primary qHTS to identify gynecologic anti-cancer compounds using libraries of approved drugs and bioactive compounds (AID 1345084); also: nearly all actives have a fitted effect of over 55% in size
# Conditions: Gynecologic cancer cell panel viability, ATPlite luminescence, 48 h; series mostly up to 57.5 µM; activity change, negative = cytotoxicity: at the top concentration
# Method in brief: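 Five-point cytotoxicity, 48 h drug exposure at 37 C, 5% CO2, on cells seeded 16 h beforehand. ATP content read by ATPlite luminescence.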
# % is scaled to controls: 0 for no effect and ±100 for the full control effect.
row,Compound,"activity change, negative = cytotoxicity"
1,NC(N)=NCCC[C@H](NC(=O)c1sccc1NS(=O)(=O)c1cccc2nsnc12)C(=O)O,-2.31% (inactive)
2,Nc1ccc(-n2nc(C(F)(F)F)cc2C(F)(F)F)cc1,4.86% (inactive)
3,C[C@H](O)C(O)(C(=O)OCc1ccccc1NC(=O)CCC(N)C(=O)O)[C@H](C)O (some centres undefined),2.52% [at 25.3 µM] (inactive)
4,CC[C@H](NC(=O)c1c(O)c(-c2ccccc2)nc2ccccc12)c1ccccc1,6.32% (inactive)
5,CC/C=C/C(O)C(O)C1=C(C)C(=O)C2(O1)C(=O)NC(OC)(C(=O)c1ccccc1)C2O (centres undefined),6.69% [at 25.3 µM] (inactive)
6,Fc1cccc(CN(C2=NCCN2)c2c(Cl)cccc2Cl)c1,5.71% (inactive)
7,O=C(O)CCc1cccc(O)c1O[C@@H]1O[C@H](CO)[C@@H](O)[C@H](O)[C@H]1O,-2.92% [at 38.5 µM] (inactive)
8,CCC(C)/C=C(C)/C=C/C1=CC2=CC(=O)C(C)(O)C(OC(C)=O)C2CO1 (centres undefined),16.9% [at 38.5 µM] (inactive)
9,CC1CC(O)/C=C/C(O)/C=C\C(=O)O1 (centres undefined),-4.22% (inactive)
10,CC(C)CC(NC(=O)OCc1ccccc1)C(=O)NC(CC(C)C)C(=O)NC(CCC(=O)O)C(=O)Nc1ccc2ccccc2c1 (stereo not drawn) (Cbz-Leu-Leu-Glu-βNA; configuration not given here),22.9% (inactive)
11,COCc1c(O)c(C(=O)O)c(C)c2c1OC(=O)c1c(C)cc(O)c(CO)c1O2,-1.88% [at 38.5 µM] (inactive)
12,C=C(C(=O)O)C1CC(O)C2(C)CCCC(C)(O)C2C1 (centres undefined),-8.9% (inactive)
13,C=C[C@H]1[C@H](O[C@@H]2O[C@H](CO)[C@@H](O)[C@H](OC(=O)/C=C/c3ccc(O)c(OC)c3)[C@H]2O)OC=C2C(=O)OCC[C@]21O,5.53% [at 25.3 µM] (inactive)
14,COC(=O)C1(O)C(OC(C)=O)CCC2C3(CC(c4ccoc4)OC3=O)C(C)=CCC21C(=O)OC (centres undefined),27.3% [at 25.3 µM] (inactive)
